Screens deposited in PubChem BioAssay by several laboratories.
p47phox inh – p47phox (human) inhibition | P14598 | p47phox/p22phox peptide binding, fluorescence polarization, 2 h | inhibition, % at 24.7 µM | actives 0.53% (n = 220,000);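 active = inhibition above about 30%, limit read from the data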;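 also: 0% = p47phox with labelled peptide and 100% = labelled peptide alone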
Mcl1-Noxa inh – Mcl-1/Noxa interaction inhibition | Q07820 | TR-FRET Mcl-1/Noxa peptide binding, 2 h | inhibition, % at 21.7 µM | actives 1.5% (n = 220,000) | AID 1022;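 active = compounds that cut the protein-peptide binding signal by more than 50% relative to plate controls in a single-dose test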;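 also: His-tagged Mcl-1 with rhodamine Noxa BH3 peptide and terbium anti-His antibody; 0% = Mcl-1 plus Noxa peptide wells and 100% = peptide-only wells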
Target sequence (Q07820 whole entry, looked up): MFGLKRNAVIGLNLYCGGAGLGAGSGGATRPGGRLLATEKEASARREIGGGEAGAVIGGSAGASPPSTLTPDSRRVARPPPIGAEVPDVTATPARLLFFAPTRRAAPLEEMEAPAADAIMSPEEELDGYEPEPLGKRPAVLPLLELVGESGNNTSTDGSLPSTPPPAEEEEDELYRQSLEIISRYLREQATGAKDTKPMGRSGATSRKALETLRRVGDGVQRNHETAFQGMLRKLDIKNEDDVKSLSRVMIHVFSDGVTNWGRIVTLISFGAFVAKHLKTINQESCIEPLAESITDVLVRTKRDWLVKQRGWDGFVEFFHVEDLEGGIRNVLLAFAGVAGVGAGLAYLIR
14-3-3 Bad PPI – disrupts binding of bovine 14-3-3 zeta to phospho-Bad peptide; inhibition, % at 21.7 µM; TR-FRET 14-3-3zeta/Dy647-pBad peptide displacement, 1 h; AID 781; actives 0.71% (n = 220,000);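 active = inhibition above about 70%, limit read from the data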;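 also: 0% = full 14-3-3 plus peptide FRET controls and 100% = background without 14-3-3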
Target sequence (P63103 whole entry, looked up): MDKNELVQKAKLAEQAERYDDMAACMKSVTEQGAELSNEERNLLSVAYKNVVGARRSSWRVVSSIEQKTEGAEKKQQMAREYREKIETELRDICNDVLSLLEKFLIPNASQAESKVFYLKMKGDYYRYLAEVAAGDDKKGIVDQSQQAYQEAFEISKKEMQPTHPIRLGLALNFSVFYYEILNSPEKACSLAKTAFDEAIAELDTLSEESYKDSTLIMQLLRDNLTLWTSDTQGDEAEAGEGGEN
Calpain2 inh – inhibitors of pig calpain II | purified calpain II, fluorogenic peptide substrate, 30 min | inhibition, % at 16 µM | actives 0.37% (n = 220,000) | AID 1236;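 active = inhibition above about 50%, limit read from the data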
Mcl1 Bid PPI – Mcl-1/Bid interaction inhibition | actives 0.97% (n = 220,000) | AID 1021 | inhibition, % at 21.7 µM | Q07820 | TR-FRET Mcl-1/Bid-Dy647 peptide binding, 1536-well;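 active = compounds that cut the binding signal by more than half at the single screening dose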;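 also: His-tagged Mcl-1 with europium anti-His antibody binding Bid BH3 peptide; 0% = Mcl-1 plus peptide wells and 100% = peptide-only wells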
Bim-Mcl-1 – disrupts Bim peptide binding to human Mcl-1 | inhibition, % at 10 µM | actives 0.1% (n = 190,000) | Q07820 | Bead-based flow cytometry, Bim peptide-Mcl-1 binding | AID 1009; in the data active = inhibition above about 40%;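 also: 0% = no compound tracer wells and 100% = peptide blocker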
The depositor's hits bear a star; nt = no result shown; [ ] = remark or other dose. The list is not random: actives were taken first. Their share in the collection is about 3.4%.

SMILES | p47phox inh | Mcl1-Noxa inh | 14-3-3 Bad PPI | Calpain2 inh | Mcl1 Bid PPI | Bim-Mcl-1
O=C(O)c1cc(-c2ccc(/C=N/Nc3ccc([N+](=O)[O-])cn3)o2)ccc1Cl | -19.2 | 16.3 | -14.0 | -55.3 | -19.5 | 1.0
O=C(CSc1nnc(SCc2ccc(Cl)cc2)s1)N/N=C/c1c[nH]c2ccccc12 | 42.9* | 65.5* | 90.2*[fluorescence artefact?] | 9.8 | 92.5* | -6.0
COc1c(Cl)cc(Cl)cc1CNCCO | -4.6 | 8.3 | -1.8 | -11.9 | -2.0 | -1.0
COc1c2ccoc2nc2c(OC)c(OCC(OC(C)=O)C(C)(C)O)ccc12 (stereo unspecified) | 161.1* | -4.7 | 8.9 | -377.0 | 7.8 | 3.0
CCN(CC)CCN(C(=O)c1c(F)cccc1F)c1nc2cc(C)cc(C)c2s1 | -6.6 | -0.8 | 6.2 | -8.0 | -17.3 | 0.0
O=C1OC(c2cccs2)=N/C1=C\c1ccc(-c2ccccc2Cl)o1 | 81.2* | 15.9 | -0.8 | -115.5 | -41.8 | 0.0
CC(C)Nc1ccc(Nc2ccnc3cc4ccccc4cc23)cc1 | 12.4 | 68.2* | -1.5 | -1.4 | -33.4 | nt
O=C1CCCC/C1=C/Nc1cccc(C(F)(F)F)c1 | -3.2 | 15.0 | 92.9* | 10.2 | -44.1 | 2.0
COc1cccc(C2C3=C(N=c4s/c(=C\c5cccc(O)c5)c(=O)n42)c2ccccc2CC3)c1OC (stereo unspecified) | -18.7 | 14.9 | -1.0 | -30.8 | -20.3 | -2.0
N#C/C(=C(/O)COC(=O)c1ccc(Cl)c(S(=O)(=O)N2CCOCC2)c1)c1nc2ccccc2[nH]1 | -41.1 | 52.2* | 4.0 | -86.0 | -1.4 | -1.0
CN1C[C@@H]2C[C@@H](c3cccn3-c3nccs3)N3CCC[C@@]23C1=O | 3.4 | 8.7 | 2.3 | 18.0 | -7.1 | -4.0
CC1=CC(=C(C#N)C#N)C=C(C)N1CCC(C)C | -7.0 | -8.8 | -6.9 | -22.4 | -32.5 | 0.0
Cc1ccc(C(=O)N[C@H](C(=O)OCc2nnc(-c3ccccc3)o2)C(C)C)cc1 | -11.0 | -14.6 | -4.3 | 1.3 | -10.8 | nt
CC(=O)NC1C(Oc2ccccc2C)OC(CO)C(O)C1O (stereo unspecified) | -3.9 | 5.2 | -1.2 | -32.0 | -8.9 | 0.0
COc1ccc(CNC(=O)c2noc(C(C)C)c2[N+](=O)[O-])cc1 | 5.8 | 36.7 | 3.3 | 26.3 | -24.6 | -2.0
O=C(O)c1cc(O)c2c(c1)C(=O)c1cccc(O)c1C2=O | -2.1 | 61.2* | 74.2* | -19.4 | -24.6 | 36.0
CC(=O)Nc1ccc(NC(=O)CN2CCN(c3cccc(C(F)(F)F)c3)CC2)cc1 | -7.9 | 8.4 | 5.9 | 6.1 | -18.5 | -2.0
O=C(NC(=S)Nc1ccc2oc(-c3ccncc3)nc2c1)c1ccccc1F | -81.4 | 11.9 | 73.3* | 8.1 | 23.6 | -8.0
CC(=O)Oc1cc2c3c(c1)/C(=C1/SC(=S)NC1=O)C(=O)N3C(C)(C)C=C2C | 6.1 | 51.0* | -5.6 | 42.3 | -41.1 | nt
Cc1ccc(-c2nc3ccccc3[nH]2)cc1NC(=O)c1ccc2c(c1)OCO2 | -9.6 | 22.1 | -4.3 | -40.5 | -0.7 | -3.0
CC(C)Cn1c(N)c(C(=O)COC(=O)c2ccccc2F)c(=O)n(C)c1=O | 10.2 | -19.4 | 6.1 | 46.1 | 0.9 | -3.0
COc1ccc(NC(=O)c2ccc(-c3ccc([N+](=O)[O-])cc3)o2)cc1 | 16.1 | 50.6* | 16.7 | 15.8 | 2.0 | 0.0
C/C(N)=C(/C#N)C(=O)CSc1nnc(-c2ccc3c(c2)OCO3)o1 | 42.0* | 18.9 | 8.0 | -11.7 | -31.9 | 1.0
COc1ccc(Nc2ccnc3ccccc23)cc1 | 9.4 | 6.0 | 32.1 | -5.6 | -16.1 | -2.0
CCOC(=O)C1CCCN(CC(=O)NC2CC2)C1 (stereo unspecified) | 5.6 | 27.4 | 77.2* | -2.2 | 40.1 | -9.0
SMILES | p47phox inh | Mcl1-Noxa inh | 14-3-3 Bad PPI | Calpain2 inh | Mcl1 Bid PPI | Bim-Mcl-1
O=C(Cc1cccs1)Nc1nc2c(ccc3ccccc32)s1 | -20.9 | 10.4 | 13.0 | 1.6 | -11.2 | -3.0
NS(=O)(=O)c1ccc(NC2=CC(c3ccc([N+](=O)[O-])cc3)N(c3ccc(S(N)(=O)=O)cc3)C2=O)cc1 (stereo unspecified) | -0.5 | 6.6 | -5.0 | -13.3 | -12.9 | nt
CC(=O)N(C1=C(Cl)C(=O)c2ccccc2C1=O)C1CCCCC1 | 13.4 | 90.7* | -3.1 | -119.2 | -20.0 | nt
CCOC(=O)CSc1nnc(-c2cccc(Cl)c2)n1CC | -7.0 | -9.2 | -2.5 | -0.8 | -26.7 | 45.0*
COc1ccc(CCNc2ncnc3c2oc2ccccc23)cc1OC | -5.6 | 33.9 | 84.7* | -18.7 | -14.6 | -2.0
Cc1ccc(Nc2nc(N)nc(CN3CCc4ccccc4C3)n2)cc1 | 77.1* | 5.1 | -9.0 | -33.9 | -6.4 | 1.0
Cc1ccc2c(c1)N(CCC(=O)NCCN1CCOCC1)C(=O)CO2 | 7.4 | 51.6* | -9.0 | 3.5 | -6.8 | -3.0
COc1ccc(-c2cc3ccccc3oc2=O)cc1NC(=O)c1ccc(Br)o1 | 40.7* | -70.3 | 42.8 | -185.3 | 59.9* | -17.0
CN(C)c1ccnc(-n2cccc2/C=N/OCc2cccc(F)c2)c1C#N | -5.4 | -18.3 | 79.8* | -10.1 | -17.8 | 1.0
Cc1cccc(-c2nc(Nc3ccc(N4CCOCC4)cc3)c3ccccc3n2)c1 | -21.0 | 81.5* | -15.5 | -38.4 | 25.2 | 2.0
COc1cc2c(cc1OC)CN(Cc1ccc(OC)c(C)c1OC)CC2 | 6.4 | 5.7 | 33.7 | 11.9 | 19.5 | -1.0
O=C(Nc1nc(COc2ccccc2)cs1)C12CC3CC(CC(C3)C1)C2 | -0.3 | 13.1 | -3.0 | 58.3* | 13.7 | -2.0
CCNc1nc(NCC)nc(C(=O)Nc2ccccc2)n1 | -61.2 | 64.8* | -12.1 | 15.0 | -48.1 | -2.0
CCOC(=O)c1ccc(N=Nc2c(C)c(C#N)c(O)[nH]c2=O)cc1 | 0.2 | 87.7* | 6.1 | -101.5 | -21.8 | -2.0
CN(C)c1ccc(/C=C2\N=C(c3ccc(Cl)c([N+](=O)[O-])c3)NC2=O)cc1 | nt | 72.6* | 56.9 | -11.0 | 39.9 | 0.0
CN1CCN(C(=S)c2ccc(Cl)cc2)CC1 | 1.5 | 2.2 | -17.0 | -41.3 | -70.0 | 3.0
CN(C)/C=C/C(=O)c1ccc(-c2ccc(Cl)cc2Cl)o1 | -12.4 | 25.9 | -3.4 | 10.8 | -15.9 | -1.0
COc1ccc(C(C2C(=O)CC(C)(C)CC2=O)C2C(=O)CC(C)(C)CC2=O)cc1 | -0.8 | 5.8 | -4.3 | -10.0 | -42.8 | nt
Cc1[nH]ccc(=O)c1OCc1ccccc1 | 59.4* | 7.2 | 4.3 | -15.7 | -16.6 | -8.0
CCc1cccc(C)c1N1C(=O)CC(C)(C)CC1=O | -9.9 | 4.1 | 0.8 | 9.9 | -13.2 | nt
CCN(CC)C(=S)SC1CCCCN(C(=O)c2ccccc2)C1=O (stereo unspecified) | -5.8 | 13.5 | -0.4 | 28.1 | -2.4 | nt
O=C(Nc1ccc(S(=O)(=O)N2CCCCCC2)cc1)c1ccc(Br)o1 | -15.6 | 31.8 | 5.2 | 54.9* | -13.4 | -8.0
